Targets with a hit are over-represented here; the source holds about 7,900 in all. About 0.6% of all pairs of compound and target were hits.
Experiments:
Assay in all cases: log2 fold change, soluble protein after heating vs DMSO (PISA); higher = thermal stabilisation; K562 cells, 10 uM, 30 min; active = over 0.2 and 3.5 SD of the protein, either way, in both replicates (recomputed)
[1] = compound: C1=CC=C(C=C1)[C@H](COC2=CC3=C(C=C2)NC(=O)N3)NC(=O)C4=CC=CN(C4=O)CC5=CC(=C(C=C5)F)F
Outline: (§1)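 Soluble protein was quantified by TMTpro 16plex LC-MS/MS after channel sums were equalised. It was obtained as the supernatant after 21,000xg for 90 min from pooled aliquots of K562 cells (2×10^6 cells/mL, 10 μM compound, 30 min) heated for 3 min across 48°C-58°C and extracted in PBS with 0.5% NP-40 at 4°C. Thermal stability values are relative to control samples and come from duplicates. They are given as log2 fold changes.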

[2] = compound: CC1=C(SC2=C1C(=N[C@H](C3=NN=C(N32)C)CC(=O)N)C4=CC=C(C=C4)Cl)C
Outline: as §1

[3] = compound: CC1=C2C(=CC=C1)N=C(N(C2=O)C3=CC=CC=C3C)CN4C=NC5=C(N=CN=C54)N
Outline: as §1

[4] = compound: Cc1sc2c(c1C)C(c1ccc(Cl)cc1)=N[C@@H](CC(=O)OC(C)(C)C)c1nnc(C)n1-2
Outline: as §1

[5] = compound: c1ccc([C@@H]2C[C@H]2NC2CCNCC2)cc1
Outline: as §1

Measured: log2 fold change

MAGEA9 (UniProt P43362)
Sequence of UniProt P43362 (P43362 whole entry, looked up): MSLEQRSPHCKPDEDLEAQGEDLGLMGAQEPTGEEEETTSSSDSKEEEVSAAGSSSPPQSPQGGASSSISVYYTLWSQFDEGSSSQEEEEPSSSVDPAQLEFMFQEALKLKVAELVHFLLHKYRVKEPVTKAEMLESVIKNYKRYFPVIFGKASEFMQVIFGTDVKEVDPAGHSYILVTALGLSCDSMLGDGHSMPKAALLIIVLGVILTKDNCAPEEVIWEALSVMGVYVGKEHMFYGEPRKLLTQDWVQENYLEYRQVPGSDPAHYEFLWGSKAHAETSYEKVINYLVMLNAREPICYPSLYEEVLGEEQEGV
inactive: [1] 0.046 | [2] -0.03 | [3] 0.047 | [4] -0.055 | [5] -0.067

IPO13 (UniProt O94829)
inactive: [1] -0.005 | [2] 0.008 | [3] 0.098 | [4] 0.037 | [5] 0.034

MAGEA8 (UniProt P43361)
Sequence of UniProt P43361 (P43361 whole entry, looked up): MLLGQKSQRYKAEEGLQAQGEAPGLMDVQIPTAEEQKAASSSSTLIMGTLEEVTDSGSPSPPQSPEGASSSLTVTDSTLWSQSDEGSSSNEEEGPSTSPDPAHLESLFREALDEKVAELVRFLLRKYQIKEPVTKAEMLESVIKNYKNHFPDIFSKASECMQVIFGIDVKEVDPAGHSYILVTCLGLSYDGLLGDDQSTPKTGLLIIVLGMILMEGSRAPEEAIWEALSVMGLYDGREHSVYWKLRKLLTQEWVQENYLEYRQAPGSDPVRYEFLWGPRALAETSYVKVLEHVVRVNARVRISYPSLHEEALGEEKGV
inactive: [1] 0.075 | [2] -0.035 | [3] 0.02 | [4] -0.119 | [5] 0.077

KPNA6 (UniProt O60684)
inactive: [1] -0.017 | [2] -0.046 | [3] 0.093 | [4] 0.105 | [5] 0.07

IPO9 (UniProt Q96P70)
Sequence of UniProt Q96P70 (Q96P70 whole entry, looked up): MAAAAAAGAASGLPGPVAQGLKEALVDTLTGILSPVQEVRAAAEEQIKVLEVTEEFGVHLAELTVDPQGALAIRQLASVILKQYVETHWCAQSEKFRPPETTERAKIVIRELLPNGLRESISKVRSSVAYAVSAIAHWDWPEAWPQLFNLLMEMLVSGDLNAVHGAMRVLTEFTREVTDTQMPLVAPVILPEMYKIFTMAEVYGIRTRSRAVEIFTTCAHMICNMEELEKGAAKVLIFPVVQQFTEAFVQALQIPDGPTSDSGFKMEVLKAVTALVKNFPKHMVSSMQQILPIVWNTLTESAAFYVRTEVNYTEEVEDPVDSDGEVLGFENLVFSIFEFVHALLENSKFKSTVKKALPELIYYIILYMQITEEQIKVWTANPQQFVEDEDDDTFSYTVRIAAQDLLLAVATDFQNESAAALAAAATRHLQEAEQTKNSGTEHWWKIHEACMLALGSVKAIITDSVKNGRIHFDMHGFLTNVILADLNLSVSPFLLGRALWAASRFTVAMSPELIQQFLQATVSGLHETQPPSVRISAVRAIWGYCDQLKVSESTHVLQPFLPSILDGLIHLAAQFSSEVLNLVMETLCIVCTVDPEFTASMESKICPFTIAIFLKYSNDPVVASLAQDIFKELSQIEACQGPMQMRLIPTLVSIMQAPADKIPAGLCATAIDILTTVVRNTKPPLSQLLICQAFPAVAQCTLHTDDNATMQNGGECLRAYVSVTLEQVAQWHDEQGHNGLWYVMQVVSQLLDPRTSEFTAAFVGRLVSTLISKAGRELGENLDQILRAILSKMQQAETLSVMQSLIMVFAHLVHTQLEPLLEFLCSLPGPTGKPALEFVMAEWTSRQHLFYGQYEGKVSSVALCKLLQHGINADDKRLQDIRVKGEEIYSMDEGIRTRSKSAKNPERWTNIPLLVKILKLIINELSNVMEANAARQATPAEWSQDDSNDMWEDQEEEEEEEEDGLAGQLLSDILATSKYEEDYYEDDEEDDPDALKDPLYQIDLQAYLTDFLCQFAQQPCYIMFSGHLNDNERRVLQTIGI
inactive: [1] 0.018 | [2] 0.063 | [3] 0.014 | [4] -0.01 | [5] 0.079

MAGOHB (UniProt Q96A72)
inactive: [1] 0.02 | [2] 0.042 | [3] 0.079 | [4] -0.153 | [5] -0.129

LNPK (UniProt Q9C0E8)
Sequence of UniProt Q9C0E8 (Q9C0E8 whole entry, looked up): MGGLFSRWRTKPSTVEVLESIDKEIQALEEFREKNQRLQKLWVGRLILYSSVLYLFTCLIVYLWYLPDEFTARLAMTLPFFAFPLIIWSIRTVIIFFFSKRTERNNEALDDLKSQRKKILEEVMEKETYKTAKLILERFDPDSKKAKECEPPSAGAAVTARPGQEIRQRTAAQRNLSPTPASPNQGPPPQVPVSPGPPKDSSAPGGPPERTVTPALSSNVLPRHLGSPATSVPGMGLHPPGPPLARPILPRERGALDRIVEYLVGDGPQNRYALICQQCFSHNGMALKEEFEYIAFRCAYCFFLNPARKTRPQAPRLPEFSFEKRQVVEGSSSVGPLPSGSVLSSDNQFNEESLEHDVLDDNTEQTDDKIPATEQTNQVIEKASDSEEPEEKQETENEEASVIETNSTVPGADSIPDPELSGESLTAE
inactive: [1] 0.015 | [2] 0.015 | [3] 0.009 | [4] -0.01 | [5] 0.016

MAP2K7 isoform 4 (UniProt O14733)
inactive: [1] -0.009 | [2] 0.029 | [3] 0.065 | [4] 0.013 | [5] 0.044

MIEF1 (UniProt L0R8F8)
inactive: [1] 0.072 | [2] 0.026 | [3] 0.039 | [4] -0.092 | [5] 0.007

MIA2 (UniProt Q96PC5)
inactive: [1] -0.036 | [2] 0.041 | [3] 0.02 | [4] 0.029 | [5] 0.027

LBR (UniProt Q14739)
inactive: [1] -0.105 | [2] 0.051 | [3] 0.011 | [4] -0.054 | [5] -0.005

MEPCE (UniProt Q7L2J0)
inactive: [1] 0.017 | [2] 0.001 | [3] 0.064 | [4] 0.028 | [5] 0.008

L2HGDH (UniProt Q9H9P8)
inactive: [1] -0.031 | [2] 0.07 | [3] 0.078 | [4] 0.018 | [5] -0.029

MAP2K3 isoform 3 (UniProt P46734)
inactive: [1] -0.091 | [2] -0.051 | [3] 0.05 | [4] 0.026 | [5] 0.016

ITPRIP (UniProt Q8IWB1)
inactive: [1] -0.024 | [2] 0.096 | [3] 0.054 | [4] -0.081 | [5] 0.027

LPGAT1 (UniProt Q92604)
inactive: [1] -0.068 | [2] -0.136 | [3] -0.02 | [4] 0.086 | [5] 0.074

KHDC4 (UniProt Q7Z7F0)
inactive: [1] -0.063 | [2] 0.129 | [3] 0.007 | [4] -0.061 | [5] -0.064

LARP4 isoform 4 (UniProt Q71RC2)
Sequence of UniProt Q71RC2 (Q71RC2 whole entry, looked up): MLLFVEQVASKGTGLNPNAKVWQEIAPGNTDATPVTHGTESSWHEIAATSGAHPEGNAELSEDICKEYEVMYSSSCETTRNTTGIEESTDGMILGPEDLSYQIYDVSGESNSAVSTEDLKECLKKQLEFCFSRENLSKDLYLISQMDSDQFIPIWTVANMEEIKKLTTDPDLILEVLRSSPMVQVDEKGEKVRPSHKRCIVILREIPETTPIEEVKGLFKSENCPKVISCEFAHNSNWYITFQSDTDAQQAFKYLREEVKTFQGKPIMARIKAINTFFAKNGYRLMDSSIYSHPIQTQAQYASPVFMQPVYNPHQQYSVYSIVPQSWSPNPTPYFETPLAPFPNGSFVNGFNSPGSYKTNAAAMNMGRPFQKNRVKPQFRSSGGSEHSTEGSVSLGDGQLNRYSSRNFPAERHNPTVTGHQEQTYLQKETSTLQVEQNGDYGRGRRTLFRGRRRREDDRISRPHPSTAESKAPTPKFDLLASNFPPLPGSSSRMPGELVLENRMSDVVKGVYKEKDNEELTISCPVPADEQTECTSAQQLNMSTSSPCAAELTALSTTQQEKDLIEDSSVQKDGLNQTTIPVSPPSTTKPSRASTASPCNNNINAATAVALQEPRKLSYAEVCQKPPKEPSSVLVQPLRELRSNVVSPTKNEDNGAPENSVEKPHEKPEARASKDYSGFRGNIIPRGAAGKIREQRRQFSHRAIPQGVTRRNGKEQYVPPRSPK
inactive: [1] 0.069 | [2] -0.071 | [3] 0 | [4] 0.093 | [5] 0.036

KDM3B (UniProt Q7LBC6)
inactive: [1] -0.013 | [2] 0.026 | [3] 0.08 | [4] 0.038 | [5] 0.071

IGFBP2 (UniProt P18065)
Sequence of UniProt P18065 (P18065 whole entry, looked up): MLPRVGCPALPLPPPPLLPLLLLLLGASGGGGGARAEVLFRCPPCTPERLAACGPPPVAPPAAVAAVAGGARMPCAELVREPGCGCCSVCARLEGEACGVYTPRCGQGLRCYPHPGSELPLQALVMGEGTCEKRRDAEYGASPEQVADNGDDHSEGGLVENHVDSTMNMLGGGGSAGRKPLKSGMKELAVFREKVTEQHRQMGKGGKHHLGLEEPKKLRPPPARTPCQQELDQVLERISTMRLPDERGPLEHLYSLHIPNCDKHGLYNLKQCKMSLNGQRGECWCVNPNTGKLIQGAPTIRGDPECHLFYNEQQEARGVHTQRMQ
inactive: [1] -0.121 | [2] -0.101 | [3] 0.131 | [4] -0.295 | [5] 0.062

LSR (UniProt Q86X29)
Sequence of UniProt Q86X29 (Q86X29 whole entry, looked up): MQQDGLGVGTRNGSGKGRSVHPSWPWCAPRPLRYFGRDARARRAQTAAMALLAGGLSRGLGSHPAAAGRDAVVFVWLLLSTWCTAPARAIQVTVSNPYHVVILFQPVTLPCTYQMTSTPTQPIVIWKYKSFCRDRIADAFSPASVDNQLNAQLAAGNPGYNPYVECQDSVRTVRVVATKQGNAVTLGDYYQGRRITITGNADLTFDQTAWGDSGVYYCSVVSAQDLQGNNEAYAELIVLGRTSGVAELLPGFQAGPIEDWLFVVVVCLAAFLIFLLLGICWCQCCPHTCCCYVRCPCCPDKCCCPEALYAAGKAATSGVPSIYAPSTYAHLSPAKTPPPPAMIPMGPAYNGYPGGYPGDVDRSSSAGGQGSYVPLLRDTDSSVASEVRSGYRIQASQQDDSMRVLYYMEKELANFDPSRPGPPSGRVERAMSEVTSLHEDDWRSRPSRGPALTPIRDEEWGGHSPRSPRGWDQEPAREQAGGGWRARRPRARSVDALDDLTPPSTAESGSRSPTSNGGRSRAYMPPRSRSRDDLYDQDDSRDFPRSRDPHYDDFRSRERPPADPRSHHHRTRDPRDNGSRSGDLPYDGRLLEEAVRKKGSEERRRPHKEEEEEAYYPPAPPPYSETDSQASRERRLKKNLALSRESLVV
inactive: [1] -0.016 | [2] 0.033 | [3] 0.006 | [4] -0.034 | [5] 0.015

MICOS13 (UniProt Q5XKP0)
inactive: [1] -0.018 | [2] 0.07 | [3] -0.032 | [4] 0 | [5] 0.003

LDLR (UniProt P01130)
Sequence of UniProt P01130 (P01130 whole entry, looked up): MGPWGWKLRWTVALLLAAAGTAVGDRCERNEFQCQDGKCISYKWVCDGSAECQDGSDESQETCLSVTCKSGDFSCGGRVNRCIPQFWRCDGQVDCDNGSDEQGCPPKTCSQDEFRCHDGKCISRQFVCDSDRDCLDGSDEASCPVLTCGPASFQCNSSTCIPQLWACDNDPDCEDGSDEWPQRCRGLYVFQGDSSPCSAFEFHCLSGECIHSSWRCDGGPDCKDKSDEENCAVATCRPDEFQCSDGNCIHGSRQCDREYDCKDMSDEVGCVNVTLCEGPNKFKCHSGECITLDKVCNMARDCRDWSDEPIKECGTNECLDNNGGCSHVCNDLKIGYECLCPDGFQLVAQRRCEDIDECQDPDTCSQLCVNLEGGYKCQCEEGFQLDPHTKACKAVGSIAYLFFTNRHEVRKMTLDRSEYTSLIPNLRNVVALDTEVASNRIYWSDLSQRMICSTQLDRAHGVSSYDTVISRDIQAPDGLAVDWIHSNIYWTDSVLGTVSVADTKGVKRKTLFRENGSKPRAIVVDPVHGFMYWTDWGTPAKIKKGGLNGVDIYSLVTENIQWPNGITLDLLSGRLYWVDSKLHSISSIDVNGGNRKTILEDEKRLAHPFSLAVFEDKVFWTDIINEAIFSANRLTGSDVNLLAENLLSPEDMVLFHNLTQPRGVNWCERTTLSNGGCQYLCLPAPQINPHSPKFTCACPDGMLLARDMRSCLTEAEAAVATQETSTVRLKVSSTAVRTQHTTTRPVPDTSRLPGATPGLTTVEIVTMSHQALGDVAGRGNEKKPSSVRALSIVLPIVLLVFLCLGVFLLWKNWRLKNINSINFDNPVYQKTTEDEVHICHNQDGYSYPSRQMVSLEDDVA
inactive: [1] -0.037 | [2] 0.014 | [3] 0.037 | [4] 0.022 | [5] 0.062

MBLAC1 (UniProt A4D2B0)
Sequence of UniProt A4D2B0 (A4D2B0 whole entry, looked up): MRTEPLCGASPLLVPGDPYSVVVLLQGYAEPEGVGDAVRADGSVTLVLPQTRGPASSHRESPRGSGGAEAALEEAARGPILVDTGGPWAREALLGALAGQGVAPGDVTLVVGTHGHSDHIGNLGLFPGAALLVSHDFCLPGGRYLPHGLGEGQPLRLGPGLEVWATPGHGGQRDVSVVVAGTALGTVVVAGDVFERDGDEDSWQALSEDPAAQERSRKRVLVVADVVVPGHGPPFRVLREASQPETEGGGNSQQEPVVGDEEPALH
inactive: [1] -0.019 | [2] 0.067 | [3] -0.064 | [5] -0.029

— the supplement of paper PMC10849652
